# Assay outcomes (PubChem BioAssay)
# Shown are actives, neighbours in structure and some others; about 11% of the full set was active somewhere.
# Sm TGR inh: blocks Schistosoma mansoni thioredoxin glutathione reductase | Potency, µM (titrated, usually from 114 µM), for the others: top-dose activity change, negative = inhibition, hits mostly inhibitors | 360,000 tested, 3% active | AID 485364 | Q962Y6 | purified TGR, DTNB reduction, TNB absorbance 405 nm; further: on the % scale 0 is the no-effect control and ±100 the full control effect; nearly all actives have a fitted effect of over 60% in size
#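 TGR 20 nM + NADPH 100 uM (dispensed conc.), cpd preinc 15 min RT; start with NADPH (500 uM addition) then DTNB (15 mM addition). Kinetic TNB absorbance, 405 nm filter. Four-parameter Hill fit across titration.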
# Pf growth 48h: P. falciparum growth inhibition at 48 hours (one generation). P. falciparum luciferase growth in erythrocytes, 48 h. 310,000 tested, 5.9% active. Potency, µM (highest dose often 28.7 µM), without a hit: at the highest dose activity change, negative = inhibition, actives largely listed as inhibitors; further: on the % scale 0 is the no-effect control and ±100 the full control effect
#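 Compounds are pin-transferred into medium, infected erythrocytes (2% hematocrit, 0.1% parasitemia final) are added, and plates sit one parasite generation at 37 C in 5% CO2. Detection reagent is then added and luminescence measured.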
# NS1 function inh: inhibitors of influenza NS1 protein function. 270,000 tested, 0.4% active. Potency, µM (doses to about 46.1 µM), without a hit: top-dose activity, positive = more growth; calls by dose curve; further: actives are rising curves; nearly all actives have a fitted effect of over 50% in size
#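 OD600 was taken as the measure of yeast growth restored by compound in an NS1-expressing S. cerevisiae strain. Cells had been washed out of glucose medium and diluted 1:100 into galactose -URA medium, pH 6.0.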
# Pf growth 96h: P. falciparum growth inhibition at 96 hour, primary screen for plastid delayed-death inhibitors; P. falciparum luciferase reporter growth, 96 h; Potency, µM (highest dose often 28.7 µM), without a hit: at the top dose activity change, negative = inhibition, actives largely listed as inhibitors; 320,000 tested, 6.9% active; AID 504834; further: on the % scale 0 is the no-effect control and ±100 the full control effect
#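 P. falciparum expressing integrated firefly luciferase, in erythrocytes at 2% hematocrit, 0.05% parasitemia, incubated with compounds 96 h at 37 C, 5% CO2. Growth inhibition read as loss of luminescence; two-generation exposure targets delayed-death apicoplast inhibitors.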
# AMA1 RON2 block: inhibitors of Plasmodium falciparum AMA1-RON2 interaction; Potency, µM (doses to about 58.2 µM), without a hit: top-dose activity change, negative = inhibition, actives largely listed as inhibitors; 360,000 tested, 0.2% active; AlphaScreen AMA1-biotinylated RON2 peptide binding;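 further: 0% = vehicle wells and -100% = peptide control; nearly all actives have a fitted effect of over 45% in size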
#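 AMA1 (3D7) with his tag at 25 nM final met compounds first, then biotinylated RON2 peptide at 25 nM; detection used donor plus acceptor beads, 10 µg/mL apiece, read by AlphaScreen after 30 min at room temperature.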
# * hit, by the source's call; ? = inconclusive; . = no result shown; ! = not active in a repeat; [ ] = another dose, or the depositor's remark. Unless noted, the call rests on the fitted dose curve; in most records, active means well fitted curve in the direction sought with a large enough effect; inconclusive means small, poorly fitted or top-dose-only effect, or another doubt; inactive means no such curve, though single readings can be large; an effect the other way counts as inactive or inconclusive. Potency means the concentration at half of the fitted maximal effect.
SMILES,Sm TGR inh,Pf growth 48h,NS1 function inh,Pf growth 96h,AMA1 RON2 block
Oc1cccc(C(O)CNCc2ccc(-c3ccccc3)cc2)c1 (stereo not given),9.1%,-27.9%,.,4.9%,-10.2%
COCCN1C(=O)c2ccc(C(=O)NCc3ccco3)cc2C1=O,-12.2%,9.5%,-2.0%,-6.2%,-9.9%
Nc1c(C(=O)NCc2ccco2)c2nc3ccccc3nc2n1Cc1ccccc1,28.2µM*,?,12.7%,?,16.7%
COc1ccc(CCNCc2ccc(OCc3ccc(Cl)nc3)c(OC)c2)cc1OC,-4.4%,.,-3.1%,11.7µM*,-7.3%
CNC(=O)Oc1ccc2ncccc2c1,-15.6%,-13.1%,-24.4%,-4.6%,-4.0%[11.6 µM]
CCN(CC)S(=O)(=O)c1cnccc1N1CCN(c2cccc(Cl)c2)CC1,1.9%,3.29µM*,-49.3%,2.94µM*,-0.6%[11.6 µM]
S=C(Nc1ccccc1Cl)Nc1ccc(Cl)cc1Cl,25.1µM*,27.0%,-1.3%,?,1.2%
CCCCCn1c(N)c(-c2nc3ccccc3s2)c2c([N+](=O)[O-])nn(C)c(=O)c21,-22.0%,?,4.5%,5.22µM*,8.4%
CCn1c(SC)nnc1C1CCCN(CC(=O)Nc2ccccc2N2CCOCC2)C1 (stereo not given),-17.0%,-24.2%,-13.2%,1.5%,68.2%
O=C(NCc1ccccn1)c1ccccc1OCc1ccc(Cl)cc1Cl,-1.0%,?,.,14.7µM*,29.5%
Cn1c(=O)c(C(=O)COC(=O)c2cc(C(F)(F)F)nc3c(C(F)(F)F)cccc23)c(N)n(CC2CC2)c1=O,-2.6%,6.0%,-5.7%,-20.4%,.
CC(=O)Nc1ccc(S(=O)(=O)N(C)CC(=O)OCC(=O)c2ccc3c(c2)NC(=O)CO3)cc1,13.0%,11.2%,.,10.1%,1.2%
COc1ccc(C)cc1-n1nnc(S(=O)(=O)c2ccc(C)cc2)c1C,6.9%,.,.,.,.
Cc1ccnc(N2C(=O)C3C4CC(C(Br)C4Br)C3C2=O)c1 (stereo not given),-12.0%,20.1%,22.5%,9.28µM*,15.8%
C[C@@H]1CC[C@H](O)/C=C/C(=O)O[C@H](C)CC[C@H](O)/C=C/C(=O)O1,-33.6%,?,5.8%,10.4µM*,30.5%
C#CCSc1nnc(CNS(=O)(=O)c2ccc(Br)cc2)n1C,10µM*,45.4%,13.3%,34.3%,17.5%
COc1ccc2c(c1OC)C(=O)O[C@H]2[C@@H]1c2cc3c(cc2CCN1C)OCO3,-8.8%,-20.8%,.,15.1µM*!,4.2%
O=C(C[C@H]1C/C=C\C[C@@H](Cc2ccc(F)cc2)C(=O)OC[C@@H](Cc2c[nH]c3ccccc23)NC1=O)NCCO,.,.,.,.,-6.2%
c1ccc(OCc2nc(-c3ccccc3)no2)cc1,-25.6%,140.8%,-4.5%,.,38.9%
NC(=O)c1cc(S(=O)(=O)N2CCN(c3cccc(Cl)c3)CC2)cs1,3.2%,-9.9%,2.6%,1.17µM*,3.6%
CCC(C)(C)NC(=O)C1CCC(CNS(=O)(=O)c2ccc3c(c2)CC(C)N3C(C)=O)CC1 (stereo not given),2.0%,.,.,.,.
COc1ccc(NC(=O)c2sc3cc(C(F)(F)F)cnc3c2-c2cccs2)cc1,0.8%,.,0.7%,11.7µM*,10.6%
c1ccc(-c2ccc(C(c3ccccc3)n3ccnc3)cc2)cc1 (stereo not given),7.4%,2.08µM*,-84.7%,4.78µM*,-21.7%
COc1ccc(NCc2cc(=O)[nH]c3ccccc23)cc1,-14.5%,3.0%,-2.5%,5.0%,-3.7%
O=C(CCC1CCN(C(=O)c2cc(C(F)(F)F)ccc2Cl)CC1)NC1CC1,?,-36.6%,1.2%,-31.0%,13.5%
SMILES,Sm TGR inh,Pf growth 48h,NS1 function inh,Pf growth 96h,AMA1 RON2 block
O=C1CC[C@@H](OCc2ccccc2)CCN1CC[C@H](Sc1ccccc1)c1ccccc1,?,?,-13.6%,0.0%,-0.2%
CCCCc1nc2ccccc2n2c(-c3ccc(OC)cc3)c3c(=O)n(C)c(=O)n(C)c3c12,0.3%,.,.,.,.
Cc1ccc(NC2c3ncccc3C(=O)N2C2CCCCC2)cc1C (stereo not given),-6.9%,10.4µM*,1.5%,33.1%,1.2%
C=CCCc1ccc(C#N)c(SCc2c(C(=O)OCC)c3cc(OC(C)=O)c(Br)cc3n2C)n1,-13.3%,5.22µM*,1.4%,0.0%,10.0%
Cc1cccc(N2CCN(c3nnnn3-c3ccccc3)CC2C)c1 (stereo not given),-12.1%,.,-88.4%,5.86µM*,-5.2%
FC(F)(F)c1ccccc1NC(=S)Nc1cccc(Cl)c1,25.1µM*,-9.4%[5.75 µM],-9.6%,?,18.8%
S=C(Nc1ccccc1)Nc1ccc(Cl)cc1Cl,25.1µM*,64.5%,10.0%,88.4%,14.8%
COc1ccc(OC)c(/C=C/C(=O)Nc2cccc(S(=O)(=O)NC3=NCCCCC3)c2)c1,0.2%,10.4µM*,.,?,3.8%
CCCCCn1c(N)c(C(=O)NCCN2CCOCC2)c2nc3ccccc3nc21,-27.6%,?,-46.4%,?,27.9%
O=C(NCc1cc(Br)cc(Br)c1OC(=O)c1ccccc1[N+](=O)[O-])c1ccccc1,-2.5%,4.5%,?,5.22µM*,-12.5%
c1ccc(-c2ccc(-n3ccnc3)cc2)cc1,-43.5%,?,-129.0%,?,-13.5%
Oc1ccccc1-c1nc(NCc2ccccc2)c2ccccc2n1,-0.5%,?,4.9%,?,20.0%
CCCN1C(=O)c2ccc(C(=O)NCc3ccco3)cc2C1=O,31.6µM*,15.8%,-9.3%,-20.0%,-17.3%
O=C(CSc1nnc(CNC(=O)c2c(F)cccc2F)o1)NCc1ccc2c(c1)OCO2,.,.,.,.,-0.3%
CCOC(=O)CN1C(=O)C(C)(C)Oc2ccc(C(=O)Nc3ccccc3OC)cc21,-16.4%,?,-5.9%,-21.5%,-4.0%
CCOC(=O)c1c(S(=O)(=O)NCC(=O)N2CCN(c3cccc(OC)c3)CC2)c(C)n(C)c1C,2.0%,-13.3%,23.9%,?,-3.5%
CCCS(=O)(=O)NC(=O)C1(C)CCCN(C(=O)c2ccccc2)C1 (stereo not given),.,.,.,.,4.5%
COc1cc(CNCCN2CCOCC2)ccc1OCc1ccc(Cl)cc1Cl,0.2%,9.28µM*,5.9%,2.33µM*,-10.5%
COc1cc2c(cc1OC)[C@@H]1Cc3ccc(OC)c(OC)c3CN1CC2,1.6%,?,1.1%,?,-5.5%
Nc1c(C(=O)NCc2ccco2)c2nc3ccccc3nc2n1CCN1CCOCC1,25.1µM*,.,7.5%,-38.8%,49.7%
O=C(Nc1ccncc1)C1CCN(S(=O)(=O)c2ccc(Cl)c(C(F)(F)F)c2)CC1,-3.9%,?,.,11.7µM*,-3.7%
O=C(NCc1ccccc1Cl)c1cc(=O)[nH]c2ccccc12,50.1µM*,2.4%,1.8%,7.5%,-25.1%
